# Compounds with a hit are over-represented: about 2.2% of the library has one in this group of screens.
# FBPA Giardia inh: inhibitors of Giardia lamblia fructose-1,6-bisphosphate aldolase; purified Giardia FBPA; AID 2451; 0.71% of 290,000 active; Potency, µM (top dose mostly 59.6 µM), usual class: inhibitors; active = well fitted inhibition curve with a large enough effect; inconclusive = small, poorly fitted or top-dose-only effect, or effect the other way; note: nearly all actives have a fitted effect of over 55% in size
# Target sequence (A8B2U2 whole entry, looked up): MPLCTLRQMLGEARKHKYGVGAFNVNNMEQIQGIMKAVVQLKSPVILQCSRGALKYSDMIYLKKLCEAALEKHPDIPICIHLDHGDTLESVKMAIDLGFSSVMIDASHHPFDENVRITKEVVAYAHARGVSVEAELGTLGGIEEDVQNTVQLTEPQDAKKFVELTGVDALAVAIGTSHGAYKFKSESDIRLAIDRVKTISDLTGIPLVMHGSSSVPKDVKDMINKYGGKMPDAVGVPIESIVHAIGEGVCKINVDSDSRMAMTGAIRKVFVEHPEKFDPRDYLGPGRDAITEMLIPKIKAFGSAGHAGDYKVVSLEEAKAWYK
#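 Giardia FBPA (40 nM reagent) was preincubated 10 min at RT with compound (up to 57.5 uM final), then substrate plus GAPDH/TPI/NAD/arsenate coupling system with diaphorase/resazurin was added; resorufin fluorescence (525/598 nm) was read after 20 min.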
# FMDV inh: blocks foot and mouth disease virus | FMDV antiviral cell-based qHTS | Potency, µM (highest dose often 57.9 µM), actives largely listed as inhibitors | 1.2% of 410,000 active; calls by dose curve; tested in HEK293T cells; note: read-out not given here; nearly all actives have a fitted effect of over 45% in size
# Vaccinia Venus: vaccinia inhibition (Venus reporter). Vaccinia virus Venus reporter expression, fluorescence. Potency, µM (titrated, usually from 36.5 µM), actives largely listed as inhibitors. 0.46% of 330,000 active. AID 720580; calls by dose curve; tested in A549 cells; note: nearly all actives have a fitted effect of over 30% in size
# Vaccinia mCherry: vaccinia inhibition (mCherry reporter). Vaccinia virus mCherry reporter infection, fluorescence. Potency, µM (highest dose often 36.5 µM), actives largely listed as inhibitors. 0.63% of 310,000 active; calls by dose curve; tested in A549 cells; note: nearly all actives have a fitted effect of over 35% in size
# A number is an active result; i = inactive; ? = inconclusive; nt = no result given; [ ] = remark or other dose.
SMILES,FBPA Giardia inh,FMDV inh,Vaccinia Venus,Vaccinia mCherry
Cc1ccc(C(=O)N(Cc2cc3cc4c(cc3nc2N2CCOCC2)CCC4)CC2CCCO2)cc1 (configuration not stated),nt,i,i,i
CC(=O)Nc1cc(-c2ccc(C(=O)NC3CC3)cc2)cn2c(-c3cccc(C(F)(F)F)c3)cnc12,nt,25.1µM,?,?
COc1ccc(Cl)cc1C(Nc1cccnc1)c1ccc2cccnc2c1O (configuration not stated),?,i,?,3.55µM
O=C1C(Cl)=C(NCCN2CCOCC2)C(=O)c2ccccc21,?,i,i,i
CCOc1ccc(CCNC(=O)c2cc(=O)[nH]c3ccc(S(=O)(=O)N4CCCCC4C)cc23)cc1OCC (configuration not stated),nt,i,i[7.34 µM],i[7.34 µM]
Cc1c(C#N)c(NC(=O)CCl)n(Cc2ccc(F)cc2)c1C,?,12.6µM,nt,nt
Cc1ccc(NC(=S)Nc2ccc3nc(-c4ccccn4)c(-c4ccccn4)nc3c2)cc1C,1.26µM,i,i,i
COc1cc(C(=O)Nc2nc(-c3ccc(C)cc3)cs2)ccc1OCC(=O)N1CCOCC1,i,22.4µM,nt,nt
CC(=O)c1cccc(N(C(=O)CNC(=O)c2ccco2)C(C(=O)NC2CCCC2)c2ccc(C)o2)c1 (configuration not stated),i,1.78µM,i,i
COc1ccc(-c2cccc3c2OC(CNC(=O)c2ccccc2-n2cccn2)C3)nn1 (configuration not stated),nt,i,i,i
Nc1cccnc1Sc1ccc(Cl)cc1,i,i,nt,nt
CC1=NOC(=O)/C1=C/c1ccc(O)c(Cl)c1,i,18µM,i,i
CCCn1c(C)cc(C(=O)COc2ccc(C)nc2[N+](=O)[O-])c1C,i,i,i,i
O=C1/C(=C/c2ccc(C(=O)O)cc2)CCC/C1=C\c1ccc(C(=O)O)cc1,i,i,i,i
COc1cccc(CN(C)C(=O)c2cnn(-c3ncc4c(n3)-c3ccccc3CCC4)c2C)c1,nt,i,i,?
Cc1cc(C(=O)CSc2nnc3ccccn23)c(C)n1-c1ccccc1,i,3.2µM,i,i
O=C(C=Cc1ccccc1O)c1ccccc1O,nt,?,i,i
CC(C)C(=O)Nc1cccc(COc2ccc(CN(Cc3ccccc3)C(=O)OC(C)(C)C)cc2)c1,nt,11.2µM,i,i
Cc1ccc(-c2[nH]ncc2/C=N/n2c(COc3ccccc3)nc3ccccc3c2=O)cc1,i,i,?,i
Cc1cccc(CS(=O)(=O)c2ncc(Cl)c(C(=O)Nc3nnc(C(C)C)s3)n2)c1,nt,8.91µM,i,i
Cc1cc(-c2ccc(N=Nc3ccc4c(S(=O)(=O)O)cc(S(=O)(=O)O)c(N)c4c3O)c(C)c2)ccc1N=Nc1ccc2c(S(=O)(=O)O)cc(S(=O)(=O)O)c(N)c2c1O,22µM,32µM,nt,nt
O=C(NCc1ccc(F)cc1)C(=O)NCC1CCCN1S(=O)(=O)c1ccccc1 (configuration not stated),nt,i,i,i
COc1cc(=O)n2c(c1C(=O)N(C)Cc1cscn1)CCN(Cc1c(C)[nH]c3ccccc13)CC2,nt,i,i,i
COc1ccc(CCSc2n[nH]c(C(C)C)n2)cc1,nt,nt,i,i
Cc1cc2ccccn2c1C(=O)c1cc([N+](=O)[O-])cc([N+](=O)[O-])c1,i,?,?,?
SMILES,FBPA Giardia inh,FMDV inh,Vaccinia Venus,Vaccinia mCherry
Cc1ccc(S(=O)(=O)Oc2ccc3c(c2)O/C(=C\c2cccnc2)C3=O)cc1,i,i,nt,nt
Cc1ccc(Cn2ncc(Cl)c(Cl)c2=O)cc1,i,40µM,?,i
Cc1ccc(C)c(N2CCN(C(=O)CCCOc3cc(=O)n(C)c4ccccc34)CC2)c1,i,25.1µM,nt,nt
Cc1cccc2c(C(=O)N3CCN(c4ccccn4)CC3)cc(-c3cccc(Br)c3)nc12,i,25.1µM,nt,nt
O=C(OCc1cnc(Cl)s1)c1ccccc1Cl,i,i,i,nt
C#CCOCCOCCOCCNc1nc(N2CCN(C(=O)Cn3cc(CCCN=C(N)N)nn3)CC2)nc(N2CCN(C(=O)[C@H]([C@@H](C)CC)n3cc(CCCCN)nn3)CC2)n1,nt,i,i,i
CN1CCCC(CN(C)C(=O)c2cnn(-c3nccc(-c4ccccc4C(F)(F)F)n3)c2C2CC2)C1 (configuration not stated),nt,i,i,i
COc1ccc2nc3c(cc2c1)Cc1ccccc1-3,18µM,nt,nt,nt
CCCCCCCCCC[n+]1ccc(/C=C/c2c[nH]c3ccccc23)c2ccccc21,nt,nt,i,i
COc1ccc(NC(=O)c2cc([N+](=O)[O-])ccc2O)cc1,i,6.31µM,?,6.31µM
Oc1ccccc1C=NNC(=S)Nc1ccc(F)cc1,nt,i,?,5.62µM
COc1ccccc1-c1ccnc(-n2ncc(C(=O)N(C)C(C)c3nc(C)cs3)c2C2CC2)n1 (configuration not stated),nt,i,i,i
COc1ccc(NC(=O)C2CCN(S(=O)(=O)c3ccc4c(c3)NC(=O)C(C)S4)CC2)cc1 (configuration not stated),nt,i,i,i
CCN1/C(=C/c2ccc3cc(C)ccc3[n+]2CC)Sc2ccc3sccc3c21,nt,35µM,i,i
CC(C(=O)c1ccccc1)[n+]1ccc(Cl)c2ccc(Cl)cc21 (configuration not stated),nt,nt,i,i
COc1cc(OC)c(OC)cc1CNC(=O)c1cc(S(=O)(=O)N(C)c2ccccc2OC)ccc1C,nt,28.2µM,nt,nt
COc1cc(=O)n2c(c1C(=O)N(C)Cc1nonc1C)CCN(C(=O)c1ccc(C)c(C)c1)CC2,nt,i,i,i
Cc1cccc(C(=O)N[C@H]2CC[C@@H](n3cc(C(=O)N4CCCC4)nn3)CC2)c1,nt,i,i,i
COc1ccc(C(=O)Nc2ncccc2C)cc1S(=O)(=O)N1CCCc2ccccc21,nt,i,i,i
CC(C)(C)CC(C)(C)N=C1Nc2ccc([N+](=O)[O-])cc2N[C@]12C[C@H]1CCCC(=O)N3CC[C@@H](C2)[C@@H]13,nt,nt,i,i
CC1=NN(c2ccc(Cl)cc2)C(=O)/C1=C\c1cccn1-c1ccc(S(N)(=O)=O)cc1,i,39.8µM,i,i
CCc1nnc(NC(=O)[C@@H]2CCCN2C(=O)c2cccs2)s1,nt,nt,i,i
CC(=O)Nc1ccccc1OCC(=O)c1cc(C)n(Cc2cccs2)c1C,i,?,nt,nt
Cc1cc(-c2csc(NC(=O)c3ccc(S(=O)(=O)N(C)C)cc3)n2)c(C)n1-c1ccccc1,i,31.6µM,i,i
O=C1C(=O)c2ccccc2C(O)=C1CCCCl,3.54µM,28.2µM,nt,nt
SMILES,FBPA Giardia inh,FMDV inh,Vaccinia Venus,Vaccinia mCherry
CC(C)(C)OC(=O)CNC(=O)c1[nH]cnc1C(=O)NCCCCCN,nt,i,i,i
O=C(N/N=C\c1cc(Cl)ccc1O)c1ccc(S(=O)(=O)N2CCCCC2)cc1,i,i,?,12.6µM
CC(C)CCn1c(SC(C)C#N)nc2ccccc2c1=O (configuration not stated),nt,nt,i,i
C[C@]12CC[C@@H](O)C[C@@H]1CC[C@@H]1[C@@H]2CC[C@]2(C)C=CC[C@@H]12,nt,i,i,i
COc1ccc(C[C@@H]2OC3(C=CC(=O)C=C3)O[C@H]2Cc2ccc(OC)cc2)cc1,nt,14.1µM,10µM,?
COc1ccccc1N(C)S(=O)(=O)c1ccc(C(=O)N(C)Cc2cccc(OC)c2OC)cc1,nt,?,i,i
NS(=O)(=O)c1ccc(CCNC(=O)c2ccc([N+](=O)[O-])s2)cc1,i,i,?,11.2µM
COC(=O)c1[nH]c2cc(C)ccc2c1NC(=O)CN1CCc2cc(OC)c(OC)cc2C1,i,22.4µM,i,nt
O=C1C[C@H]2C=CCc3cccc(c32)CN1Cc1ccc(Br)cc1,nt,nt,i,i
Cc1cc(C)nc(-c2cccc3c2OC(CNC(=O)C2CCOC2)C3)n1 (configuration not stated),nt,i,i,i
COc1ccc(C2CC23N=C(c2ccccc2)OC3=O)cc1 (configuration not stated),i,22.4µM,i,i
COc1ccc(C(=O)Nc2nc3c(s2)CCCC3)cc1S(=O)(=O)N1CCCc2ccccc21,i,i,i,11µM

# Screens (PubChem BioAssay)
